Our source for the inhibition values is ChEMBL document CHEMBL3433997, “St. Jude Leishmania screening dataset” (2016).

Common to all, as to assay type: functional
Assay [1] deals with Solute carrier family 2, facilitated glucose transporter member 1 (Homo sapiens) (UniProt P11166). Description: ST_JUDE_LEISH: Cytotoxicity at 2uM final concentration against transgenic Leishmania Mexicana promastigotes LmGLUT1 that are glucose transport deficient and complemented with the human glucose transporter GLUT1. Activity is measured by DNA content using SYBR green in vitro.

Assay [2] deals with Hexose transporter 1 (Plasmodium falciparum) (UniProt O97467). The assay can be described thus: ST_JUDE_LEISH: Cytotoxicity at 2uM final concentration against transgenic Leishmania Mexicana promastigotes LmPfHT that are glucose transport deficient and complemented with the Plasmodium falciparum hexose transporter. Activity is measured by DNA content using SYBR green in vitro.

The target of assay [3] is Glucose transporter (Leishmania mexicana) (UniProt O61059). Description: ST_JUDE_LEISH: Cytotoxicity at 2uM final concentration against transgenic Leishmania Mexicana promastigotes LmGT2 that are glucose transport deficient and complemented with the L. Mexicana glucose transporter 2. Activity is measured by DNA content using SYBR green in vitro.

Solute carrier family 2, facilitated glucose transporter member 1 (Homo sapiens), sequence (P11166 whole entry): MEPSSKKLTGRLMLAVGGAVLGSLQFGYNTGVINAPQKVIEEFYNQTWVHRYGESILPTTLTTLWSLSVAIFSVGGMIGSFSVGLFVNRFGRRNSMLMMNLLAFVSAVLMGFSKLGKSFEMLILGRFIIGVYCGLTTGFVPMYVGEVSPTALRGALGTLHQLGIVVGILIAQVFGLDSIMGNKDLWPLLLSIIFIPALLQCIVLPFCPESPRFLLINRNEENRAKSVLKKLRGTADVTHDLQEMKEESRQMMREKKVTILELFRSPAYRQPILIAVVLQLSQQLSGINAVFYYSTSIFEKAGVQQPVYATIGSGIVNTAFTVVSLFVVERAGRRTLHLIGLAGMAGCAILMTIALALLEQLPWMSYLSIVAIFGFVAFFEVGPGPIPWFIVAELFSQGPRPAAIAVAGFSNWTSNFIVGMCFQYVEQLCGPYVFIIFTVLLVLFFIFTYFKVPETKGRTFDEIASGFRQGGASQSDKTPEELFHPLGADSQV

In general, inhibition refers to the change of the read-out against control, counted positive when it falls. With `O=C(Cc1cccc(O)c1)Nc1ccc(-c2cccc(-c3nc4cc(C(F)(F)F)ccc4[nH]3)c2)cc1`, the inhibition in assay [1] is -0.18%; in assay [2], 1.54%; in assay [3] it was 0.62%.
On the same counts, the results for `N=C(N)c1ccc(C=Cc2ccc(C(=N)N)cc2O)cc1` are -0.26%, -0.04% and -0.9%.
For the compound `Oc1ccc(CCNc2nc(NCc3ccccc3-c3ccc(F)cc3)nc(N3CCNCC3)n2)cc1`, the values for the inhibition in assay [1], in assay [2] and in assay [3] were -6.17%, 3.48% and 6.39%, respectively.
For `CCc1sc(-c2ccc(C(C)(C)C)cc2)nc1C(=O)NCCCN1CCCC1=O` the same measures were -1.44%, -2.22% and -4.69%.
On the same counts, the results for `COc1ccc2nc(C)cc(Nc3ccc(Cl)c(Cl)c3)c2c1` are 7.6%, 14.2% and 17.3%.
In the case of `O=C(Cc1c[nH]cn1)Nc1cccc(-c2ccc(-c3nc4ccccc4[nH]3)cc2)c1`, the inhibition in assay [1] was 1.81%; in assay [2], 3.82%; in assay [3] it was -0.08%.
In the case of `CC1(C)N=C(N)N=C(N)N1c1ccc(Cl)cc1`, the figures for the inhibition in assay [1], in assay [2] and in assay [3] were 5.04%, 4.91% and 4.69%, respectively.
For the compound `CCc1ccc(N2C(N)=NC(N)=NC2(C)C)cc1`, the inhibition in assay [1] amounted to 0.74%; in assay [2], 1.29%; in assay [3], 2.09%.
Consider `Cc1cc(N(C)CCCN(C)C)nc(Nc2ccc(Br)cc2)n1`, for which the inhibition was found to be 0.19% in assay [1], 2.58% in assay [2] and 2.6% in assay [3].
On to `O=C(COc1ccc(Cl)c(Cl)c1)NCCCCCN1CCCN(C(=O)Nc2ccc(Cl)c(Cl)c2)CC1`, for which the inhibition in assay [1] is 4.35%; in assay [2] it was 3.1%; in assay [3], 2.27%.
For the compound `O=C(NCCCCN1CCC(c2ccc3c(c2O)CCCC3)CC1)c1ccc(-c2ccc(Cl)cc2)cc1`, the values for the inhibition in assay [1], in assay [2] and in assay [3] were 1.35%, 1.06% and 2.37%, respectively.
Turning to `O=C(Nc1cccc(-c2ccc(-c3nc4cc(F)ccc4[nH]3)cc2)c1)Nc1ccc(F)c(F)c1F`, the figures for the inhibition in assay [1], in assay [2] and in assay [3] were 2.86%, 4.09% and -1.44%, respectively.
As to `Cc1cc(N2CCN(C3CCCCC3)CC2)nc2cccc(O)c12`, the inhibition is -1.8% in assay [1], -0.66% in assay [2] and 0.33% in assay [3].
As to `COc1cc2c(c(OC)c1[N+](=O)[O-])C=CC1(O2)N(C)c2ccc([N+](=O)[O-])cc2C1(C)C` (configuration not stated), the inhibition was 4.19% in assay [1], 0.99% in assay [2] and 1.36% in assay [3].
For `Cc1cccc(-c2ccc(NC(=O)Nc3ccc4nccc(N5CCN(C)CC5)c4c3)cc2C)n1` the same measures were 8.09%, 5.32% and 3.13%.
For `C=CCC(CC=C)N1C(=O)C(c2ccccc2)(c2ccccc2)N=C1N`, the figures for the inhibition in assay [1], in assay [2] and in assay [3] were 0.75%, -0.83% and 0.62%, respectively.
As for `Cc1ccc2c(N/N=C/c3ccccc3[N+](=O)[O-])cc(C)nc2c1`, the inhibition in assay [1] was 2.06%; in assay [2] it was -5.28%; in assay [3] it was 1.01%.
For the compound `O=C(Nc1ccc(CN2CCN(S(=O)(=O)c3ccc(Cl)s3)CC2)cc1)c1cccs1`, the inhibition in assay [1] is 8.13%; in assay [2], 7.45%; in assay [3], 5.63%.
`COc1cc(NC(=O)/C=C/c2cccc3ccoc23)ccc1OCCN(C(C)C)C(C)C`: the figures for the inhibition in assay [1], in assay [2] and in assay [3] were 9.36%, 3.8% and 1.81%, respectively.
As for `COc1ccccc1CNc1ccnc(NCCc2cccc(C(F)(F)F)c2)n1`, the inhibition is 7.85% in assay [1], 8.92% in assay [2] and 2.54% in assay [3].
In the case of `Fc1ccc(CNc2ccc3ncc(-c4cccnc4)n3n2)cc1`, the inhibition came out at 2.61% in assay [1], 2.21% in assay [2] and 0.67% in assay [3].
With `CCOc1cc(C(=O)Nc2cccnc2)cc(Br)c1OCCC(C)C`, the inhibition in assay [1] was 1.25%; in assay [2], -2.07%; in assay [3], -0.8%.
Regarding `CC(C)(C)N1CCC(N(Cc2ccc(-c3ccc(C(F)(F)F)cc3)cc2)C(=O)Cn2c(CCc3cccc(F)c3F)nc(=O)c3cccnc32)CC1`, the inhibition amounted to 2.09% in assay [1], 0.99% in assay [2] and 0.47% in assay [3].
For `CCCCC(NCC)c1ccc(OCCOc2ccc(C(CCCC)NCC)cc2)cc1` (configuration not stated), the inhibition in assay [1] is 81.2%; in assay [2], 41.5%; in assay [3] it was 106%.
Take `CC(C)C1=CC(=NOS(=O)(=O)c2ccccc2)C=C(C(C)C)C1=O`: the inhibition is 0.62% in assay [1], 4.11% in assay [2] and -0.38% in assay [3].
For `Nc1c2ccccc2nc2ccc(Cl)cc12`, the inhibition in assay [1] is 14.6%; in assay [2], 16.4%; in assay [3] it was 9.04%.
Consider `O=C(C=Cc1ccc(Cl)c(Cl)c1)NCCCCCN1CCCC(CCCNC(=O)c2cccs2)C1` (configuration not stated), for which the values for the inhibition in assay [1], in assay [2] and in assay [3] were 6.06%, 3.58% and 5.16%, respectively.
For the compound `Fc1ccc2c(NN=Cc3ccccc3F)ccnc2c1`, the inhibition in assay [1] was 0.28%; in assay [2], -0.28%; in assay [3] it was 0.43%.
For `O=C(C1COc2ccccc2O1)N(CCCn1ccnc1)Cc1csc(-c2ccc(CNCc3ccccc3)cc2)n1` (configuration not stated), the inhibition was determined as 3.99% in assay [1], 4.14% in assay [2] and 2.05% in assay [3].
`FC(F)(F)c1ccc(COc2cc(Cl)ccc2Cn2ccnc2)cc1`: the inhibition turned out to be 14% in assay [1], 9.99% in assay [2] and 7.28% in assay [3].
Take `Cc1cc(=NN=Cc2cccc(Cl)c2)c2ccc(F)cc2[nH]1`: the figures for the inhibition in assay [1], in assay [2] and in assay [3] were 0.61%, 1.03% and 1.04%, respectively.
Consider `CCOC(=O)c1cc2c(CCN3C(=O)c4ccccc4C3=O)cn(C)c2cc1-c1ccncc1`, for which the inhibition in assay [1] stood at 93%; in assay [2] it was 91%; in assay [3], 90.9%.
Consider `FC(F)(F)c1ccc2[nH]c(-c3cccc(-c4cccc(CNCCN5CCNCC5)c4)c3)nc2c1`, for which the inhibition in assay [1] was -0.06%; in assay [2], 3.11%; in assay [3] it was 1.99%.
With `COc1cccc(Nc2nc(C)cc(NC3CCN(Cc4ccccc4)CC3)n2)c1`, the inhibition in assay [1] amounted to 5.81%; in assay [2], 3.9%; in assay [3], 0.8%.
As for `c1ccc(C2CCC(N3CCC(N4CCCC4)CC3)CC2)cc1` (configuration not stated), the inhibition was 0.84% in assay [1], -0.62% in assay [2] and 1.54% in assay [3].
On to `CCCc1cc(Cc2cnc(N)nc2N)cc(CCC)c1OC`, for which the figures for the inhibition in assay [1], in assay [2] and in assay [3] were 4.11%, 1.27% and -2.49%, respectively.
Turning to `COc1cccc(NC(=O)NC2CCN(CCCCCNC(=O)/C=C/c3ccc(Cl)c(Cl)c3)CC2)c1`, the values for the inhibition in assay [1], in assay [2] and in assay [3] were 0.13%, 0.47% and 3.52%, respectively.
Consider `CNC(=N)c1ccc(NC(=O)c2ccc(C(=O)Nc3ccc(C(=N)NC)cc3)cc2)cc1`, for which the inhibition in assay [1] was 1.44%; in assay [2], 2.97%; in assay [3], 1.84%.
With `COc1ccc(OCCCN2CCN(CC(c3ccc(F)cc3)N3CCN(C(C)C)CC3)CC2)c2ccccc12` (configuration not stated), the inhibition in assay [1] was 5.57%; in assay [2], 5.69%; in assay [3], 5.07%.
For `CCCNCc1ccc(-c2ccc(CN(CCOC)C(=O)[C@H]3CCCO3)cc2)nc1` the same measures were 4.56%, 4.55% and 4.1%.
Turning to `CCc1cc2c(cc1OCCN(C)C)N(C(=O)Nc1ccc(-c3ccncc3)c(Cl)c1)CC2`, the results for the inhibition in assay [1], in assay [2] and in assay [3] were 6.82%, 6.4% and 3.08%, respectively.
In the case of `CC1(C)NC(N)=NC(=N)N1OCCc1ccc(N)cc1`, the results for the inhibition in assay [1], in assay [2] and in assay [3] were 5.6%, 6.43% and 5.49%, respectively.
With `CCn1c(-c2nonc2N)nc2c(C#CC(C)(C)O)ncc(OCCNCCc3ccc(OC)cc3)c21`, the values for the inhibition in assay [1], in assay [2] and in assay [3] were 5.15%, 9.69% and 2.23%, respectively.
With `CCCc1cn2c3c(cc(C(=O)N[C@@H](Cc4ccccc4)[C@H](O)CNC4CCCCC4)cc13)N(CC)S(=O)(=O)CC2`, the figures for the inhibition in assay [1], in assay [2] and in assay [3] were 0.5%, 0.94% and -0.79%, respectively.
Take `CN(C)CCCN(C)C(=O)c1cc2cc(-c3ccccc3)ccc2n1S(=O)(=O)c1ccccc1`: the values for the inhibition in assay [1], in assay [2] and in assay [3] were 5.31%, -2.36% and -0.41%, respectively.
As for `COc1ccc2c(=O)c(-c3ccc(OC(F)(F)F)cc3)c(C)[nH]c2c1`, the inhibition in assay [1] was -0.72%; in assay [2], 1.76%; in assay [3] it was 1.81%.
In the case of `COc1cc(C(=O)N2CCOC(CCN3CCC4c5ccccc5CC43)(c3ccc(Cl)c(Cl)c3)C2)cc(OC)c1OC` (configuration not stated), the results for the inhibition in assay [1], in assay [2] and in assay [3] were 3.86%, -2.68% and 9.19%, respectively.
`CC(=O)Nc1cccc(C(=O)Nc2cccc(-c3csc(-c4nc5ccccc5[nH]4)c3)c2)c1`: the inhibition in assay [1] came out at 4.93%; in assay [2] it was 2.83%; in assay [3], 3.14%.
For the compound `O=S(=O)(NCCN1CCCC1)c1cccc(-c2ccc(CNCc3ccsc3)cc2)c1`, the values for the inhibition in assay [1], in assay [2] and in assay [3] were 2.71%, 1.13% and 3.02%, respectively.
